# Results published in PubChem BioAssay (Tox21).
# Values without a mark were called inactive. Results filed as inconclusive are left out. A call without a number means that no potency is given here. The source made the active and inactive calls. Unless noted, calls come from the whole dose curve.
# Tests used:
# [1] = Nuclear factor erythroid 2-related factor 2/antioxidant responsive element (Nrf2/ARE) small molecule agonists: qHTS cell viability counter screen in human keratinocytes (AID 1919968; active = well fitted curve in the direction sought with a large enough effect in the repeat runs; an effect the other way counts as inactive or inconclusive; note: nearly all actives have a fitted effect of over 55% in size; note: potency is the fitted concentration of half-maximal effect)
# In short: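 In human HaCaT keratinocytes stably expressing an ARE-driven luciferase, compound exposure lasted 23 h at 37 C under 5% CO2. Viable cells are quantified with a protease-based fluorogenic reagent (CellTiter-Fluor) read 1 h after addition.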
# [2] = Nuclear factor erythroid 2-related factor 2/antioxidant responsive element (Nrf2/ARE) small molecule agonists: luciferase reporter gene qHTS assay in human keratinocytes (AID 1919969); note: nearly all actives have a fitted effect of over 35% in size; note: potency is the fitted concentration of half-maximal effect
# [3] = target: Gonadotropin-releasing hormone receptor (Homo sapiens) (UniProt P30968); assay: Human gonadotropin-releasing hormone receptor (GnRHR) small molecule agonists, calcium flux assay in GnRHR-HEK293 cells (AID 1920063); note: nearly all actives have a fitted effect of over 35% in size
# In short: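 Intracellular calcium rise is the read-out: engineered human GnRHR HEK293 cells, dye-loaded, are exposed to DMSO-dissolved compounds and fluorescence at Ex/Em 480/540 is tracked for 3 min.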
# [4] = target: KiSS-1 receptor (Homo sapiens) (UniProt Q969F8); assay: Human kisspeptin (KISS1R) small molecule agonists, calcium flux assay in KISS1R-HEK293 cells (AID 1920064; active = well fitted curve in the direction sought with a large enough effect in the repeat runs; an effect the other way counts as inactive or inconclusive)
# In short: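 Concentration-response testing used 15 concentrations in triplicate on human KISS1R-expressing HEK293 cells. Calcium-dependent fluorescence (Ex/Em 480/540) was followed kinetically for 3 min after compound transfer.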
# [5] = G protein-coupled receptor (GPCR) small molecule agonists, calcium flux assay: HEK293 wild type cell line counter screen (AID 1920065)
# In short: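 Fluorescence intensity signals activation. After overnight (18 h) culture and a 1 h calcium dye load at 37 C, compounds are added by pin tool and the plate read at 480/540 nm for 3 min in 1 s steps.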
# [6] = p53 small molecule agonists, cell-based qHTS assay with human liver microsomes (AID 1963577);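 note: p53 response element beta-lactamase reporter cells with liver microsomes plus NADPH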
# In short: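 Compounds act here after metabolic activation: human liver microsomes and NADPH, both at 0.5 mg/mL final, were co-added to p53RE-bla cells. Incubation ran 16 h at 37 C, followed by LiveBLAzer detection.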
# [7] = p53 small molecule agonists, cell-based qHTS assay with rat liver microsomes (AID 1963578)
# In short: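 Read-out is beta-lactamase reporter fluorescence (LiveBLAzer, 2 h, room temperature, dark) in p53RE-bla cells treated 16 h at 37 C with compound, rat liver microsomes and NADPH, both 0.5 mg/mL final.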
# [8] = p53 small molecule agonists, cell-based qHTS assay with rat liver microsomes: qHTS cell viability counter screen (AID 1963580); note: nearly all actives have a fitted effect of over 45% in size; note: potency is the fitted concentration of half-maximal effect
# In short: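 Cytotoxicity counter screen: intracellular ATP read by CellTiter-Glo luminescence in the p53 reporter wells. HCT-116 p53RE-bla cells were treated for 16 h at 37 C alongside rat liver microsomes and NADPH, each 0.5 mg/mL final.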
# [9] = p53 small molecule agonists, cell-based qHTS assay: qHTS cell viability counter screen (AID 1963581); note: nearly all actives have a fitted effect of over 45% in size; note: potency is the fitted concentration of half-maximal effect
# In short: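 Luminescence from CellTiter-Glo, reflecting ATP content, serves as the cytotoxicity measure; it is taken after the 2 h reporter substrate step in HCT-116 p53RE-bla cells dosed for 16 h at 37 C.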
# [10] = target: 5-hydroxytryptamine receptor 2A (Homo sapiens) (UniProt P28223); assay: 5-hydroxytryptamine receptor 2A (HTR2A) small molecule antagonists, cell-based qHTS assay (AID 1963586); note: nearly all actives have a fitted effect of over 45% in size
# In short: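 CHO cells stably expressing human HTR2A were plated for 18 h at 37 C, then loaded with calcium dye for 1 h. Compounds were preincubated 5 min at room temperature before DOI (4 nM solution) was added. Kinetic fluorescence was read for 3 min.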
# [11] = target: 5-hydroxytryptamine receptor 2A (Homo sapiens) (UniProt P28223); assay: 5-hydroxytryptamine receptor 2A (HTR2A) small molecule agonists, cell-based qHTS assay (AID 1963587); note: nearly all actives have a fitted effect of over 30% in size; note: potency is the fitted concentration of half-maximal effect
# In short: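 Kinetic calcium-flux fluorescence (2 min, 1 sec intervals) after compound addition in agonist mode. HTR2A-CHO cells were cultured 18 h, then dye-loaded 1 h at 37 C.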
# [12] = target: Muscarinic acetylcholine receptor M1 (Homo sapiens) (UniProt P11229); assay: Cholinergic receptor muscarinic 1 (CHRM1) small molecule antagonists, cell-based qHTS assay (AID 1963588); note: nearly all actives have a fitted effect of over 40% in size; note: potency is the fitted concentration of half-maximal effect
# In short: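 Compounds were tested at 15 concentrations in three independent runs. Dye-loaded CHRM1-CHO cells were exposed 5 min at room temperature before stimulation by acetylcholine added at 50nM. Intracellular calcium was read kinetically on FDSS for 3 min.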
# [13] = target: Muscarinic acetylcholine receptor M1 (Homo sapiens) (UniProt P11229); assay: Cholinergic receptor muscarinic 1 (CHRM1) small molecule agonists, cell-based qHTS assay (AID 1963589); note: nearly all actives have a fitted effect of over 35% in size
# In short: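 Fluorescent calcium dye reports M1 activation in stably transfected CHO cells. Compounds, 15 concentrations, added after 1 h dye loading at 37 C; kinetic reading at 1 sec intervals.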
# [14] = cAMP Responsive Elements (CRE) small molecule agonists, cell-based qHTS assay (AID 1963590)
# In short: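 Compound exposure lasted 3 h at 37 C/5% CO2 in CRE-bla HEK 293T cells grown in assay medium with 10% dialyzed FBS and 25 mM HEPES. Reporter signal came from LiveBLAzer B/G FRET substrate, 2 h, room temperature.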
# [15] = cAMP Responsive Elements (CRE) small molecule antagonists, cell-based qHTS assay (AID 1963591; active = well fitted inhibition curve with a large enough effect in the signal ratio in the repeat runs, not every such curve was filed as active; the % refers to the signal ratio; note: potency is the fitted concentration of half-maximal effect)
# In short: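 Stimulation used NKH477 at a final 0.25 uM for 3 h in compound-treated CRE-bla HEK293T cells, seeded 18 h beforehand. Reporter activity was measured with LiveBLAzer B/G FRET substrate after 2 h at room temperature.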
# [16] = target: Beta-2 adrenergic receptor (Homo sapiens) (UniProt P07550); assay: Adrenergic beta2 receptor (ADRB2) small molecule antagonists, cell-based qHTS assay (AID 1963592); note: nearly all actives have a fitted effect of over 50% in size; note: potency is the fitted concentration of half-maximal effect; for activity change, negative = inhibition: series mostly up to about 92 µM
# In short: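 Assay format: CHO-ADRB2 cells, 18-20hr seeding at 37C/5% CO2, then compound plus 1nM isoproterenol agonist mix for 0.5hr RT. Homogeneous time-resolved fluorescence cAMP detection after 1hr, expressed as 665/615 nm ratio.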
# [17] = target: D(2) dopamine receptor (Homo sapiens) (UniProt P14416); assay: Dopamine D2 receptor (DRD2) small molecule agonists, cell-based qHTS assay (AID 1963594); note: nearly all actives have a fitted effect of over 35% in size
# In short: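 cAMP accumulation in DRD2-HEK293 cells measured by HTRF after 1 h detection; compounds added 10 min before NKH477 (200nM […]) forskolin-analogue stimulation, 30 min at room temperature, with Ro20-1724 present at 0.1 mM final.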
# [18] = target: D(2) dopamine receptor (Homo sapiens) (UniProt P14416); assay: Dopamine D2 receptor (DRD2) small molecule antagonists, cell-based qHTS assay (AID 1963595; active = well fitted inhibition curve with a large enough effect in the signal ratio in the repeat runs, with a control signal flat; the % refers to the signal ratio)
# In short: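 In this cell-based antagonist screen, compounds act for 10 min at room temperature before a 30 min challenge with 12 nM quinpirole and 200 nM NKH477. cAMP is quantified by HTRF competition in DRD2-HEK293 cells containing 0.1 mM Ro20-1724.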
# [19] = target: Beta-2 adrenergic receptor (Homo sapiens) (UniProt P07550); assay: Adrenergic beta2 receptor (ADRB2) small molecule agonists, cell-based qHTS assay (AID 1963593);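 note: CHO cells stably overexpressing human ADRB2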
# In short: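 CHO cells stably over-expressing ADRB2 were plated overnight at 37C, then dosed with compounds plus a stimulation mix containing 100uM IBMX and 25uM Ro-20-1724 for 0.5hr at room temperature. cAMP was measured by HTRF competition, 1hr.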
# [20] = p53 small molecule agonists, cell-based qHTS assay (AID 1963582; active = well fitted activation curve with a large enough effect in the signal ratio in the repeat runs, not every such curve was filed as active; the % refers to the signal ratio)
# In short: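 After plating, p53RE-bla cells sat 5 h in the incubator; compounds or DMSO vehicle were pinned in; a 16 h incubation at 37 C followed; FRET substrate was added and, 2 h later at RT, fluorescence was measured.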
# Chain of KiSS-1 receptor (Homo sapiens) (Q969F8 whole entry, looked up): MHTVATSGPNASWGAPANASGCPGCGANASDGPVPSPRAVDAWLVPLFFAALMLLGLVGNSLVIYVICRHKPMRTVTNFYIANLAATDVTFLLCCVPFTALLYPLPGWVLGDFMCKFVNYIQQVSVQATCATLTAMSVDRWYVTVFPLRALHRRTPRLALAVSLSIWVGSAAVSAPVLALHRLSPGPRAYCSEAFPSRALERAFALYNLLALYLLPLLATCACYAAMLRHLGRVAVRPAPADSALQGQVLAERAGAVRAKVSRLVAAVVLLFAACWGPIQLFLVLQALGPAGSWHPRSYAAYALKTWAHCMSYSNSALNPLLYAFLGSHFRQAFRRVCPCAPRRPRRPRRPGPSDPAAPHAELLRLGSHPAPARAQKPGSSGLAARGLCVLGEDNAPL
# Chain of D(2) dopamine receptor (Homo sapiens) (P14416 whole entry, looked up): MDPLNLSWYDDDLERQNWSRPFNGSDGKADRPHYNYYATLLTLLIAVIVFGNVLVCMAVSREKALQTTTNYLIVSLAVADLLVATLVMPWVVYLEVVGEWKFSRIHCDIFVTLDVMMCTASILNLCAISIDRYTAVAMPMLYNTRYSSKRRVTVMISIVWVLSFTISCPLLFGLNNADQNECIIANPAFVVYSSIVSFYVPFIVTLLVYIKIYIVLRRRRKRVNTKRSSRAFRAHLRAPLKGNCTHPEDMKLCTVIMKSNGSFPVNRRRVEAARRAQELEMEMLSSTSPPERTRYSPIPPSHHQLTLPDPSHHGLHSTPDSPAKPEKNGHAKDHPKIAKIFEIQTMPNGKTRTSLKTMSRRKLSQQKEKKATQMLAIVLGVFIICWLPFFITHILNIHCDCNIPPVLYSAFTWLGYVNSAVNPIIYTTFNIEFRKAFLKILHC
# Chain of Muscarinic acetylcholine receptor M1 (Homo sapiens) (P11229 whole entry, looked up): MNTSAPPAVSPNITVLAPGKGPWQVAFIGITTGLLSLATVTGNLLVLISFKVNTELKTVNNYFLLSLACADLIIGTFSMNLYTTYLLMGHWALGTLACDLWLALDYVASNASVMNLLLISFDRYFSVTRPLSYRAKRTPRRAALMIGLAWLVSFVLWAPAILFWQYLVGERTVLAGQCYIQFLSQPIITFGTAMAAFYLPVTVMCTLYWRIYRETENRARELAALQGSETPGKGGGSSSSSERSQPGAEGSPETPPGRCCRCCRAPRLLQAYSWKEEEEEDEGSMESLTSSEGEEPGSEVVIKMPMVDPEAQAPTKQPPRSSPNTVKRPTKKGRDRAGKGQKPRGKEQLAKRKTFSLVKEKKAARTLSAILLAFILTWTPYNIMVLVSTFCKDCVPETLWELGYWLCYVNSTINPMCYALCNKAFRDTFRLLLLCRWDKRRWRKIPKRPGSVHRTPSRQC
# Chain of Gonadotropin-releasing hormone receptor (Homo sapiens) (P30968 whole entry, looked up): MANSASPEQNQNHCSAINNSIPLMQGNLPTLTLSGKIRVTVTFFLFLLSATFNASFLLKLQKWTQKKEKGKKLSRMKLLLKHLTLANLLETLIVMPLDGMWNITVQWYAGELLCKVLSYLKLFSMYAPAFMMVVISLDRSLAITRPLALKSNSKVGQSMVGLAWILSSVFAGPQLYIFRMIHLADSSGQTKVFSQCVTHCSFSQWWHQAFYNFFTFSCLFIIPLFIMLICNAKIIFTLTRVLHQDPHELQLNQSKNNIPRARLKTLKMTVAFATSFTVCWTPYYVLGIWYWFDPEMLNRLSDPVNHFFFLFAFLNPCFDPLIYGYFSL
# Chain of 5-hydroxytryptamine receptor 2A (Homo sapiens) (P28223 whole entry, looked up): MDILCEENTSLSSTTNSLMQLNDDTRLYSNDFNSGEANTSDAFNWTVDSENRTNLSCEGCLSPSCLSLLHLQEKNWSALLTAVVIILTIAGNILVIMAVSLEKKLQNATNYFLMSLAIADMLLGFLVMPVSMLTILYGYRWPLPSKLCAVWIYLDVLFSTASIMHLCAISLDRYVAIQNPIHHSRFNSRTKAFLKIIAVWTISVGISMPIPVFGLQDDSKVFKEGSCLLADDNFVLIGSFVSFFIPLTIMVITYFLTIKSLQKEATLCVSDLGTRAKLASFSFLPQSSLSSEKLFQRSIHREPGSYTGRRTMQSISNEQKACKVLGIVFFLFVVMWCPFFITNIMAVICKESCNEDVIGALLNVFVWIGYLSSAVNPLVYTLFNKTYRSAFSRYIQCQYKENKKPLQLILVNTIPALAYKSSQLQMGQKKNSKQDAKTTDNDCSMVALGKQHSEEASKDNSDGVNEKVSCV
# Chain of Beta-2 adrenergic receptor (Homo sapiens) (P07550 whole entry, looked up): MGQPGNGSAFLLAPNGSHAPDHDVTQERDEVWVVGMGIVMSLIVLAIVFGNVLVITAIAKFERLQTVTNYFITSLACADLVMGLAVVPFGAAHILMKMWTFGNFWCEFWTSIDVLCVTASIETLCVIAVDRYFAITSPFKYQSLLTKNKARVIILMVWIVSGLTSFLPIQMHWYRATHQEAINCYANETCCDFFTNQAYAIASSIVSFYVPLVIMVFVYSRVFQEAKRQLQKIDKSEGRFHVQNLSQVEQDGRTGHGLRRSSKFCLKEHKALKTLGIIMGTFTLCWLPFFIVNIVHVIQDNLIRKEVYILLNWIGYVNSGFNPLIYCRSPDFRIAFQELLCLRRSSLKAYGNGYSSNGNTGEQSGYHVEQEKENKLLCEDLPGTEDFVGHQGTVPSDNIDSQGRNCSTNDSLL
smiles,measurement,setting,value
OC[C@H](Cc1cccc(O)c1)[C@H](CO)Cc1cccc(O)c1,Potency,[1],inactive
same,Potency,[2],inactive
same,Potency,[3],inactive
same,outcome,[4],inactive
same,outcome,[5],inactive
same,Potency,[6],inactive
same,Potency,[7],inactive
same,Potency,[8],inactive
same,Potency,[9],inactive
same,Potency,[10],inactive
same,Potency,[11],inactive
same,Potency,[12],inactive
same,Potency,[13],inactive
same,Potency,[14],inactive
same,Potency,[15],inactive
same,Potency,[16],inactive
same,Potency,[17],inactive
same,Potency,[18],inactive
Cc1cc(O)ccc1N,Potency,[1],61.4 µM (active)
same,Potency,[2],54.8 µM (active)
same,Potency,[3],inactive
same,outcome,[4],inactive
same,outcome,[5],inactive
same,Potency,[6],inactive
same,Potency,[7],inactive
same,Potency,[8],inactive
same,Potency,[10],inactive
same,Potency,[11],inactive
same,Potency,[12],inactive
same,Potency,[15],inactive
same,Potency,[16],inactive
same,Potency,[19],inactive
same,Potency,[18],inactive
Nc1ccc2cc(S(=O)(=O)O)ccc2c1,Potency,[1],inactive
same,Potency,[2],inactive
same,Potency,[3],inactive
same,outcome,[4],inactive
same,outcome,[5],inactive
same,Potency,[6],inactive
same,Potency,[7],inactive
same,Potency,[8],inactive
same,Potency,[9],inactive
same,Potency,[10],inactive
same,Potency,[11],inactive
same,Potency,[13],inactive
same,Potency,[14],inactive
same,Potency,[15],inactive
same,Potency,[16],inactive
same,Potency,[17],inactive
N[C@@H](CSCCCO)C(=O)O,"activity change, negative = cytotoxicity",[1],5.92% [at 19 µM]
same,"activity, positive = activation",[2],-5.15% [at 19 µM]
same,activity change,[3],"-0.573% [at 11.8 µM, active compounds read high]"
same,activation,[4],2.59% [at 15.8 µM]
same,activation,[5],0.0618% [at 11.8 µM]
same,activation,[6],1.76% [at 13.5 µM]
same,activation,[7],4.94% [at 13.6 µM]
same,"activity change, negative = cytotoxicity",[8],-10.3% [at 13.5 µM]
same,activation,[20],9.64% [at 13.5 µM]
same,"activity, negative = inhibition",[10],4.22% [at 12.7 µM]
same,activation,[11],0.941% [at 15.9 µM]
same,"activity, negative = inhibition",[12],-6.77% [at 12.6 µM]
same,activation,[13],-0.169% [at 15.8 µM]
same,activation,[14],0.961% [at 19 µM]
same,"activity change, negative = inhibition",[15],4.42% [at 18.9 µM]
same,"activity change, negative = inhibition",[16],-0.974% [at 19 µM]
same,activation,[17],5.68% [at 19 µM]
same,"activity change, negative = inhibition",[18],8.57% [at 18.9 µM]
CCC1(CO)COCOC1,Potency,[1],inactive
same,Potency,[2],inactive
same,Potency,[3],inactive
same,outcome,[4],inactive
same,outcome,[5],inactive
same,Potency,[6],inactive
same,Potency,[7],inactive
same,Potency,[8],inactive
same,Potency,[20],inactive
same,Potency,[10],inactive
same,Potency,[11],inactive
same,Potency,[13],inactive
same,Potency,[15],inactive
same,Potency,[16],inactive
same,Potency,[17],inactive
same,Potency,[18],inactive
CCN(C(=O)c1cc(C)cc(OC[C@H](C)Nc2ccncc2)c1)C(C)C,Potency,[1],inactive
same,Potency,[2],inactive
same,Potency,[3],inactive
same,outcome,[4],inactive
same,outcome,[5],inactive
same,Potency,[6],inactive
same,Potency,[7],inactive
same,Potency,[8],inactive
same,Potency,[9],inactive
same,Potency,[11],inactive
same,Potency,[12],inactive
same,Potency,[13],inactive
same,Potency,[15],21.4 µM (active)
same,Potency,[16],inactive
same,Potency,[19],inactive
same,Potency,[18],inactive
CCO[Si](C)(CCCOCC1CO1)OCC (stereo not given),Potency,[1],inactive
same,Potency,[2],inactive
same,Potency,[3],inactive
same,outcome,[4],inactive
same,outcome,[5],inactive
same,Potency,[6],inactive
same,Potency,[7],inactive
same,Potency,[8],inactive
same,Potency,[20],inactive
same,Potency,[10],inactive
same,Potency,[11],inactive
same,Potency,[12],inactive
same,Potency,[13],inactive
same,Potency,[17],inactive
same,Potency,[18],inactive
O=c1[nH]sc2cc(Cl)ccc12,Potency,[1],18.8 µM (active)
same,Potency,[2],13.3 µM (active)
same,Potency,[3],inactive
same,outcome,[4],inactive
same,outcome,[5],inactive
same,Potency,[6],inactive
same,Potency,[7],inactive
same,Potency,[8],inactive
same,Potency,[9],inactive
same,Potency,[10],inactive
same,Potency,[11],inactive
same,Potency,[12],inactive
same,Potency,[13],inactive
same,Potency,[19],inactive
same,Potency,[18],inactive
CCCCCCCCCCn1cc[n+](CCCCCCCCCC)c1C,Potency,[1],21.7 µM (active)
same,Potency,[2],inactive
same,Potency,[3],inactive
same,outcome,[4],inactive
same,outcome,[5],inactive
same,Potency,[6],inactive
same,Potency,[7],inactive
same,Potency,[8],32.4 µM (active)
same,Potency,[9],36.4 µM (active)
same,Potency,[11],55 µM (active)
same,Potency,[12],2.98 µM (active)
same,Potency,[15],21.7 µM (active)
same,Potency,[16],27.3 µM (active)
same,Potency,[17],inactive
Nc1cnn([C@@H]2O[C@H](CO)[C@@H](O)[C@H]2O)c(=O)n1,Potency,[1],inactive
same,Potency,[2],inactive
same,Potency,[3],inactive
same,outcome,[4],inactive
same,outcome,[5],inactive
same,Potency,[6],inactive
same,Potency,[7],inactive
same,Potency,[8],inactive
same,Potency,[9],inactive
same,Potency,[10],inactive
same,Potency,[11],inactive
same,Potency,[12],inactive
same,Potency,[13],inactive
same,Potency,[15],inactive
same,Potency,[16],inactive
same,Potency,[19],inactive
same,Potency,[17],inactive
